# From PubChem BioAssay (NCI)
# The panel holds about 79,000 compounds, 15% with a hit somewhere; the sample as a whole holds those more often. A number with no mark means an inactive call. Calls of active or inactive are those of the source. Cut-off read from the data, not from the text of the source: active = growth inhibition above about 70%; inactive = the rest.
# Assay: NCI Yeast Anticancer Drug Screen. Data for the rad50 strain (AID 155);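 note: 0% = growth of vehicle-only cultures of the same strain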
# Settings: S. cerevisiae rad50 strain growth inhibition; at 50.0 µM; hits give high values
# Method in brief: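 A DNA repair-deficient yeast mutant serves as the test organism; compound-induced growth inhibition is calculated against vehicle-treated cells.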
row,SMILES,growth inhibition
1,CC(=O)c1ccc(N=NN(C)C)cc1,0.2%
2,COC1=c2\cccc\c2=c2/cccc/c2=c2\cccc\c2=N\1,17.4%
3,CCc1c(C(=O)OC)c(C(=O)OC)c(-c2ccc(C)cc2)n1CCn1c(CC)c(C(=O)OC)c(C(=O)OC)c1-c1ccc(C)cc1,-0.55%
4,COC(=O)c1ccccc1N=NNc1ccc(C(F)(F)F)c([N+](=O)[O-])c1,-10.4%
5,Nc1ncnc2c1nnn2CC(O)CO (stereo not drawn),-36%
6,CC1CCOC(/C=C/c2ccccc2)O1 (stereo not drawn),-7.9%
7,c1ccc(CC[n+]2ccncc2)cc1,-8.75%
8,CN(C)c1ccc(Cc2ccc(N(C)C)cc2[N+](=O)[O-])c([N+](=O)[O-])c1,-4.35%
9,CC12CCC(=O)C=C1CCC1C2C(=O)CC2(C)C1CCC2(O)C(=O)Cn1cc(F)c(=O)[nH]c1=O (stereo not drawn),12.1%
10,Cc1cc(C)c(S(=O)(=O)O)cc1N,-2.55%
11,COc1ccc(OC)c2c(Nc3ccc(S(=O)(=O)O)c4cc(S(=O)(=O)O)cc(S(=O)(=O)O)c34)cc(C)nc12,2.5%
12,CCOC(=O)C1(C(=O)OCC)CCC(C(OC)OC)C(CC(=O)OC)C1 (stereo not drawn),-2.45%
13,N=C(N)SCCC(=O)CCSC(=N)N,27.9%
14,C[N+]1(C)CCC(C(=O)c2ccccc2)CC1,1.15%
15,CN(C(=O)/C=C/c1ccccc1)c1ccccc1,45.6%
16,C=CS(=O)(=O)CCOc1ccc(Cl)cc1Cl,98.8% (active)
17,CC1CCCC2(C)CCC(=O)C=C12 (stereo not drawn),-2%
18,O=C1c2ccccc2CN1c1ccccc1,-23%
19,COC(=O)c1nsc(OC)c1Cl,22.1%
20,CCN(CC)CCOC(=O)c1ccc(N=C/C=C/C(C#N)=C/NOC)cc1,0.3%
21,CCOc1ccc2nc(NC(=O)/C(CC(=O)CC(C3=C(O)c4ccccc4CC3=O)c3ccccc3)=N\O)sc2c1 (stereo not drawn),-0.85%
22,Cc1csc2nc(-c3ccco3)nn12,-3.2%
23,Cc1ccc2snc(C(=O)O)c2c1[N+](=O)[O-],16.7%
